Consider 3 compounds from PubChem BioAssay (NCATS).

For some assays here: Measured potencies and affinities stand elsewhere. The source made the active and inactive calls.

The conditions of test [1]: Ebola virus entry cell assay, ratio channel.
For test [2] the following is noted: Ebola virus entry reporter assay, green channel fluorescence.

Usually AC50 stands for the concentration at which the activity in the assay is half-maximal. For the compound `CNCCC=C1c2ccccc2CCc2ccccc21`, in test [1], the AC50 was 7.94 µM (active).
On to `CC(C)[C@H]1C(=O)N2CCC[C@H]2[C@]2(O)O[C@](NC(=O)[C@@H]3C[C@@H]4c5cccc6[nH]cc(c56)C[C@H]4N(C)C3)(C(C)C)C(=O)N12`, for which the compound was classed as inactive in test [2] and in test [1].
For `CCOC(=O)CCC(=O)O[C@H]1[C@H](O[C@@H]2[C@@H](C)[C@H](O[C@H]3C[C@@](C)(OC)[C@@H](O)[C@H](C)O3)[C@@H](C)C(=O)O[C@H](CC)[C@@](C)(O)[C@H](O)[C@@H](C)C(=O)[C@H](C)C[C@@]2(C)O)O[C@H](C)C[C@@H]1N(C)C`, the compound was called inactive in test [2] and in test [1].
